Calb FLC: C. albicans growth inhibition with fluconazole, primary screen, CaCi-2 strain, Alamar Blue fluorescence; C. albicans CaCi-2 (fluconazole-resistant clinical isolate) + fluconazole, 48 h; growth inhibition, % (no concentration beside the values); AID 1979, 2009; 0.57% of 300,000 active;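 active means growth inhibition above about 58% in most replicates, limit read from the data, passing the limit was not always enough; inconclusive means exactly half the replicates above a set limit; inactive means most replicates below a set limit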;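 further: all wells also contain fluconazole at 8 µg/ml as a sub-toxic cotreatment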
Cl transport mod: KCC2 cotransporter modulators, thallium flux, primary screen, cell-based, HEK293 KCC2, FluoZin-2 fluorescence, MLSMR | Solute carrier family 12 member 5 (Homo sapiens), Q9H2X9 | KCC2 cells, thallium flux FluoZin-2 fluorescence | B-score of Tl+ flux slope (higher = more flux/activation; lower = inhibition) at 10 µM | 2.2% of 190,000 active;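 active means thallium flux slope and its plate-corrected score both differing from the plate sample mean at a set confidence after two filtering rounds, in either direction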;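 further: slope of fluorescence scaled to starting intensity during 10 to 20 s after thallium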
Target sequence (Q9H2X9 whole entry, looked up): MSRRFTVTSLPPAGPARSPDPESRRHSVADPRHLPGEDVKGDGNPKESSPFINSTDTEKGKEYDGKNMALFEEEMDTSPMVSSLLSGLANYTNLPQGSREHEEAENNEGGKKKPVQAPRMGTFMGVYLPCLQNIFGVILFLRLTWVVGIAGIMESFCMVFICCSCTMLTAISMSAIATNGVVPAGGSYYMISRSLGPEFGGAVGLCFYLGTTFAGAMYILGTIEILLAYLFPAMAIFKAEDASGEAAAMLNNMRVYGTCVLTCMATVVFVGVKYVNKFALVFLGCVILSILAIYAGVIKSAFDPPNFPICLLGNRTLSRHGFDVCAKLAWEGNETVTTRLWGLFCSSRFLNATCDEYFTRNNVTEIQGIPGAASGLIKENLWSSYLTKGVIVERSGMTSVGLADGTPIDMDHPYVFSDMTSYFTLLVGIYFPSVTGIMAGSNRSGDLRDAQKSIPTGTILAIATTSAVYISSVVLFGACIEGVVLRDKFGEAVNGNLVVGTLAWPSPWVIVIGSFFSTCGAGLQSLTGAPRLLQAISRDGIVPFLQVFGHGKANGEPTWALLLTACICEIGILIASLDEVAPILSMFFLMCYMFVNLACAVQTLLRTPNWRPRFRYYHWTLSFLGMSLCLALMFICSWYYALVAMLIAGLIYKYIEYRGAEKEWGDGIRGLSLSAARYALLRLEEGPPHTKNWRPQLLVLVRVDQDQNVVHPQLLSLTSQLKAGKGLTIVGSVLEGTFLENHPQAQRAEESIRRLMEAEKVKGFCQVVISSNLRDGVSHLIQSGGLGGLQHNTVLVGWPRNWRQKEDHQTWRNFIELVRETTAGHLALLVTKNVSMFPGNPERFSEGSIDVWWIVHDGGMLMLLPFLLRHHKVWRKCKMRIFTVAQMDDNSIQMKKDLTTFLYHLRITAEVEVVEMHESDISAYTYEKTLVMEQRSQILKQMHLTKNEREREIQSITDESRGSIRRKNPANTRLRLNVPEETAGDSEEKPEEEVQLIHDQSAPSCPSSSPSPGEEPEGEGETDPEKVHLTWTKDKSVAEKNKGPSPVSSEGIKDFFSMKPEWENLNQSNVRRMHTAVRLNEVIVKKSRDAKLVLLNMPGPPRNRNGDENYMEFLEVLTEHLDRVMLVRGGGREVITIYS
Cardio protect: cardioprotection against H2O2-induced cell death, primary screen, uHTS, H9c2 cells, ATPLite luminescence. H9c2 cardiomyocytes, H2O2 injury protection, 2 h. protection from H2O2 cell death, % at 20 µM. 0.63% of 360,000 active. AID 588492, 2011;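 active means compounds giving at least 50% protection of heart cells from peroxide-induced death in the single-dose screen, raw or plate-pattern-corrected value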
PHOSPHO1 block: PubChem AID 1565; 1.1% of 290,000 active; inhibition, % at 13.3 µM; recombinant PHOSPHO1, absorbance phosphatase assay; in the data active means inhibition above about 60%
Efflux pump inh: inhibitors of Candida efflux pumps in yeast, primary screen, S. cerevisiae, Nile Red, multiplex. inhibition, % at 10 µM. 0.44% of 330,000 active. S. cerevisiae Candida pump triplex;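 active means plate passing quality check with inhibition over a set limit, or well fluorescence over plate mean plus 4 SD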;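 further: Nile Red retained in pooled yeast measured as flow cytometry median fluorescence; higher means more Nile Red kept so more efflux inhibition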
KCC2 secondary: KCC2 modulators in sodium-free buffer, confirmation, cell-based, HEK293 KCC2, thallium flux, secondary assay; shares compounds with Cl transport mod; FluoZin2 fluorescence; active compounds read high; normalised thallium flux (F/F0 slope) at 10 µM; 15% of 3,700 active;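 active means thallium flux slope above the same plate's solvent-only control mean plus 3 SD; inconclusive means the two replicate wells disagree; inactive means no significant difference from solvent-only control wells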
KCC2 bumet counter: thallium flux persisting under bumetanide in KCC2 cells, confirmation, counter-screen for KCC2 modulator project, cell-based, HEK293 KCC2, FluoZin2, secondary assay 3 | shares compounds with Cl transport mod | HEK293-KCC2 + bumetanide/ouabain; active compounds read high | normalized thallium flux at 10 µM | 49% of 3,700 active;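 active means thallium entry rate above the same plate's blocked-transporter control wells by more than 3 SD; inconclusive means the two repeat wells disagree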;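 further: raw slope of fluorescence over initial fluorescence between 10 and 20 s after thallium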
KCC2 secondary2: KCC2 modulators without ouabain present, confirmation, cell-based, HEK293 KCC2, thallium flux, FluoZin2, secondary assay 2; normalized thallium flux at 10 µM; AID 1715, 2009; shares compounds with Cl transport mod; 23% of 3,700 active; thallium flux FluoZin2 fluorescence; actives lie on both sides; F/F0 rise rate, 10–20 s post-thallium;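 active means thallium flux slope more than 3 SD above or below the plate's solvent-only control mean, mostly below; inconclusive means the two repeat wells disagreed; inactive means no significant shift from solvent-only controls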
HEK counter1: thallium flux modulation in parental HEK cells, confirmation, counter-screen for KCC2 modulator project, cell-based, counterscreen 1. HEK293 parental cells, thallium flux FluoZin2, ouabain; baseline-ratio fluorescence slope, 10–20 s after thallium. thallium flux rate (normalised fluorescence) at 10 µM. AID 1716, 2009. shares compounds with Cl transport mod. 46% of 3,700 active;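 active means thallium flux rate significantly above the same plate's solvent-only control wells, beyond their mean plus 3 SD; inconclusive means the two replicate wells gave conflicting results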
KCC2 ouabain: KCC2 inhibitors and activators, ouabain retest, confirmation, HEK-KCC2 cells; shares compounds with Cl transport mod; HEK293-KCC2, thallium flux FluoZin2 fluorescence; bidirectional: low = inhibitor, high = activator; raw Tl+ flux slope (below DMSO = inhibition, above = activation) at 10 µM; 48% of 3,700 active; AID 1717, 2009;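 active means thallium flux slope beyond 3 SD from same-plate DMSO control mean in most replicates, usually higher, sometimes lower; inconclusive means repeat tests gave conflicting results; inactive means no significant difference from controls in most replicates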;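 further: slope of initial-normalized fluorescence between seconds 10 and 20 after thallium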
HEK counter2: native HEK Tl+ uptake effects, second counter-screen – HEK cells, counterscreen 2, counter-screen for KCC2 modulator project, confirmation | HEK293 parental, thallium flux FluoZin-2 fluorescence slope | AID 1718, 2009 | shares compounds with Cl transport mod | thallium flux slope at 10 µM | 33% of 3,700 active;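 active means thallium flux slope above the same plate's solvent-control mean plus 3 SD in both duplicate wells; inconclusive means duplicate wells that disagreed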;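 further: run without ouabain in cells lacking the KCC2 cotransporter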
Large screens that a line does not name were inactive (follow-up assays come after a bar, where shown); ! = not active in a repeat. A selection: hits, their analogues and other compounds. The true share with any hit is near 3.3%.

Cc1c(NC(=O)CN2C(=O)c3ccccc3S2(=O)=O)c(=O)n(-c2ccccc2)n1C	Cl transport mod 3.43 | KCC2 secondary inactive | KCC2 bumet counter inactive | KCC2 secondary2 inactive | HEK counter1 inactive | KCC2 ouabain inactive | HEK counter2 inconclusive
Cc1noc(C)c1COc1ccc(C(=O)OCC(=O)NC2CCCCC2C)cc1 (centres undefined)	none (no result: Calb FLC) | KCC2 secondary inactive | KCC2 bumet counter inactive | KCC2 secondary2 inactive | HEK counter1 inactive | KCC2 ouabain inactive | HEK counter2 inconclusive
CSc1ccccc1C(=O)N1CCOCC1	none (no result: Cl transport mod)
Cc1sc2ncn(CC(=O)OCC(=O)NC(C)(C)C)c(=O)c2c1C	none (no result: Cl transport mod) | KCC2 secondary inactive | KCC2 bumet counter inactive | KCC2 secondary2 inactive | HEK counter1 inactive | KCC2 ouabain inactive | HEK counter2 inactive
CCCCC(=O)NC(c1cccs1)c1cc(Cl)c2cccnc2c1O (centres undefined)	Calb FLC inconclusive
Cc1cc(C)cc(NC(=O)COC(=O)c2cccc(S(=O)(=O)N3CCCCC3)c2)c1	none (no result: Calb FLC, Cl transport mod, PHOSPHO1 block)
CSc1nc(=S)cc(C)[nH]1	Cl transport mod 16 | KCC2 secondary inactive | KCC2 bumet counter 0.018 | KCC2 secondary2 0.039 | HEK counter1 0.022 | KCC2 ouabain 0.028 | HEK counter2 0.023
O=C(NNC(=S)Nc1ccc(Cl)cc1)c1ccccc1OC(F)F	Calb FLC 102, Cl transport mod 5.2 | KCC2 secondary inactive | KCC2 bumet counter 0.023 | KCC2 secondary2 inactive | HEK counter1 0.02 | KCC2 ouabain 0.029 | HEK counter2 0.013
Cc1ccc(NC(=S)N/N=C2/CCCCc3ccccc32)cc1	Cl transport mod 33 | KCC2 secondary inactive | KCC2 bumet counter 0.04 | KCC2 secondary2 inconclusive | HEK counter1 0.033 | KCC2 ouabain 0.033 | HEK counter2 0.031
C/C(=N\NC(=S)NCc1ccccc1)c1cccc(Br)c1	Cl transport mod 4.8 | KCC2 secondary inactive | KCC2 bumet counter 0.017 | KCC2 secondary2 inactive | HEK counter1 inactive | KCC2 ouabain inactive | HEK counter2 inactive
CCOC(=O)N1CCN(C(=O)c2ccccc2NC(=O)COc2ccccc2C)CC1	Cl transport mod -3.3 | KCC2 secondary inactive | KCC2 bumet counter inactive | KCC2 secondary2 0.0249 | HEK counter1 inactive | KCC2 ouabain inactive | HEK counter2 inactive
CCc1ccccc1NNC(=O)c1snnc1C	Cl transport mod 5 | KCC2 secondary inactive | KCC2 bumet counter 0.0084 | KCC2 secondary2 inactive | HEK counter1 inactive | KCC2 ouabain inactive | HEK counter2 inactive
FC(F)Sc1nc2ccccc2[nH]1	Cl transport mod 50.3 | KCC2 secondary 0.026 | KCC2 bumet counter 0.113 | KCC2 secondary2 0.0481 | HEK counter1 0.0502 | KCC2 ouabain 0.0512 | HEK counter2 0.0244
COc1ccc(-c2nnc(SCC(=O)N3CCc4ccccc4C3)o2)cc1	Cl transport mod -3.5 | KCC2 secondary inconclusive | KCC2 bumet counter inactive | KCC2 secondary2 inactive | HEK counter1 inconclusive | KCC2 ouabain 0.016 | HEK counter2 inactive
O=C(NCCc1ccccc1)c1ccc(CS(=O)(=O)Cc2ccccc2F)o1	none
Cc1c(C(=O)Nc2c(F)cc(F)cc2Br)sc2ncn(CC(=O)N3CCCC3)c(=O)c12	none (no result: Cl transport mod)
Cc1ccc(OC(C)C(=O)N(Cc2cccs2)C2CCS(=O)(=O)C2)cc1C (centres undefined)	none
COCCNC(=O)CSc1ncnc2sc(-c3ccccc3)cc12	Cl transport mod 7.48 | KCC2 secondary inactive | KCC2 bumet counter 0.0206 | KCC2 secondary2 inactive | HEK counter1 0.014 | KCC2 ouabain 0.0218 | HEK counter2 0.0165
O=S(=O)(NC(=S)NC1CCCCC1)c1ccc(Br)cc1	Cl transport mod 10.6 | KCC2 secondary 0.0118 | KCC2 bumet counter 0.0282 | KCC2 secondary2 inactive | HEK counter1 0.0228 | KCC2 ouabain 0.0329 | HEK counter2 0.0119
CC(C)(CNC(=O)C1c2ccccc2-c2ccccc21)N1CCOCC1	none (no result: Cl transport mod)
Nn1c(SCC(=O)Nc2nccs2)nnc1C1CC1	none (no result: Cl transport mod, PHOSPHO1 block)
Cc1ccc(OCCCn2c(=O)sc3ccccc32)cc1	Cl transport mod 5.8 | KCC2 secondary inactive | KCC2 bumet counter inactive | KCC2 secondary2 inactive | HEK counter1 inactive | KCC2 ouabain inactive | HEK counter2 inconclusive
N#Cc1nc(COc2ccccc2F)oc1NCCc1ccccc1	none (no result: Cl transport mod) | KCC2 secondary inactive | KCC2 bumet counter inconclusive | KCC2 secondary2 0.025 | HEK counter1 0.0064 | KCC2 ouabain 0.014 | HEK counter2 inactive
O=C(NC(=S)Nc1ccccn1)c1ccccc1	Cl transport mod 9.13 | KCC2 secondary inactive | KCC2 bumet counter 0.0173 | KCC2 secondary2 inactive | HEK counter1 inconclusive | KCC2 ouabain 0.0271 | HEK counter2 inactive
N#Cc1c(-c2ccc(F)cc2)cc(-c2cccnc2)nc1N	none
CC(C)N(C(=O)CN1CCC(c2nc3ccccc3[nH]2)CC1)C(C)C	none (no result: Cl transport mod)
Cc1ccc(/C=C2\SC(=S)N(CCC(=O)N3CCOCC3)C2=O)cc1	none (no result: Cl transport mod)
COc1ccc(-c2cc3ccccc3[nH]2)cc1	none
Cc1c(C(=O)N2CCCCCC2)c(S(=O)(=O)Nc2ccc(F)cc2)c(C)n1C	none (no result: Cl transport mod)
CN(CCCC(=O)Nc1ccc(Br)cc1F)S(=O)(=O)c1ccccc1	none (no result: Cl transport mod, PHOSPHO1 block)
COc1cc(C2CC(=O)Nc3n[nH]c(-c4ccccc4)c32)cc(OC)c1OC (centres undefined)	none (no result: Cardio protect)
Cc1ccccc1NC(=S)N=Nc1c(O)n(C)c2ccc(S(=O)(=O)N3CCOCC3)cc12	Cl transport mod 15 | KCC2 secondary inactive | KCC2 bumet counter 0.07 | KCC2 secondary2 inactive | HEK counter1 0.023 | KCC2 ouabain inconclusive | HEK counter2 inconclusive

Screens deposited in PubChem by several laboratories.
